# Most compounds without a hit are left out; they make up all but 21% or so of the library.
# TDP1 cell CPT – DT40-hTDP1 cell growth loss with CPT | AID 686979 | Potency, µM (top dose mostly 46.2 µM), usual class: inhibitors | 420,000 tested, 12% active | chicken DT40 Tdp1-/-;hTDP1 cells + 20 nM CPT, ATP luminescence, 48 h; also: nearly all actives have a fitted effect of over 55% in size
#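 Chicken DT40 Tdp1-/- cells complemented with human TDP1, 400 cells/well, exposed to compounds plus 20 nM camptothecin for at least 48 h at 37 C; viability read as ATP content by CellTiter-Glo luminescence.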
# Gal4-VP16 FLuc – inhibits Gal4-VP16 luciferase reporter, ROR gamma counter-screen; Drosophila S2 Gal4-VP16 UAS-luciferase, luminescence, 20 h; Potency, µM (titrated, usually from 53.6 µM), actives largely listed as inhibitors; 310,000 tested, 3.5% active;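 also: Gal4-VP16 expression switched on by copper sulfate through the metallothionein promoter; nearly all actives have a fitted effect of over 50% in size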
# IL-1B inflam inh – blocks inflammasome-driven IL-1 beta release; THP-1 LPS/ATP IL-1B secretion, AlphaLISA, 16 h; stronger effect = lower value; 360,000 tested, 4.7% active; activity change, % at 57.5 µM; in the data active = activity change below about -50%; inconclusive = mostly about -30% to -49%
#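 THP-1 cells pretreated 1 hr with compounds (up to 57.5 uM final), then stimulated with LPS (250 ng/mL final) plus ATP (1.25 mM final); secreted IL-1B measured by AlphaLISA after 16 hr, decreased signal indicating inhibition.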
# ELG1 DNA repair – blocks ELG1-dependent DNA repair in HEK293T cells; HEK293T ELG1-luciferase reporter, luminescence, 16 h; DNA damage induced by 5-fluorouridine; Potency, µM (top dose mostly 46.1 µM), most hits filed as inhibitors; 330,000 tested, 2.3% active; also: nearly all actives have a fitted effect of over 55% in size
#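 5-Fluorouridine DNA damage + compound/DMSO, 2,000 cells/well, 16 h, 37 °C/5% CO2. ONE-Glo, 30 min RT, luminescence. Readout = decrease in reporter signal.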
# DT40 TDP1 no CPT – qHTS for Inhibitors of human tyrosyl-DNA phosphodiesterase 1 (TDP1): qHTS in cells in absence of CPT. Potency, µM (highest dose often 46.2 µM), hits mostly inhibitors. DT40 Tdp1-/- hTDP1 cells, no CPT, ATP luminescence, 48 h. 420,000 tested, 15% active; also: nearly all actives have a fitted effect of over 55% in size
#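 Chicken DT40 Tdp1-/- cells stably complemented with human TDP1 were seeded at 400 cells/well with DMSO in place of 20 nM camptothecin. After compound pinning, cells grew at least 48 hr at 37 °C; viability read by CellTiter-Glo luminescence.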
# RORgamma inh – ROR gamma (mouse) transcription inhibition; 310,000 tested, 5.4% active; Drosophila S2 Gal4-RORgamma UAS-luciferase reporter, 20 h; Potency, µM (titrated, usually from 53.6 µM), usual class: inhibitors; also: nearly all actives have a fitted effect of over 60% in size
# Target sequence (P51450 whole entry, looked up, the tested form may be a part): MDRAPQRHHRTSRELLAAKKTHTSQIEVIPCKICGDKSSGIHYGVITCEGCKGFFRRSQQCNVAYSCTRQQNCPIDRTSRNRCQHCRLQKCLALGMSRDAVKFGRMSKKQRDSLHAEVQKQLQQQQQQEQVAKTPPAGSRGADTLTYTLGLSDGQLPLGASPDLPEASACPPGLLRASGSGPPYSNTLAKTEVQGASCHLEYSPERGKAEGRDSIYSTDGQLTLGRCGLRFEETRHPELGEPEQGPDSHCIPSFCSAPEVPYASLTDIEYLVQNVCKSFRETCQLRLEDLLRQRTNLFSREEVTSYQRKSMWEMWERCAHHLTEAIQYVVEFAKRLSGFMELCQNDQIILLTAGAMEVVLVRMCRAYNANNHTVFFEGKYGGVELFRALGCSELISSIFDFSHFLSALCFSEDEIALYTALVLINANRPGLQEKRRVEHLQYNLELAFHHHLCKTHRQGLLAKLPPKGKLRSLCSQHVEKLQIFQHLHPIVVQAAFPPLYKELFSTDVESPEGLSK
#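 Drosophila Schneider cells stably carrying a metallothionein-driven Gal4 DBD–ROR gamma fusion and a UAS-Photinus luciferase reporter were exposed to compound for 1 hr, then induced with copper sulfate (700 uM final) for 20 hr at ambient temperature before luminescence reading.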
# Hits are given with their value; – = inactive; ? = inconclusive; · = no result given; [ ] = remark or other dose. Unless noted, calls follow the shape of the dose curve; as a rule, active = well fitted curve in the direction sought with a large enough effect; inconclusive = small, poorly fitted or top-dose-only effect, or another doubt; inactive = no such curve, though single readings can be large; an effect the other way counts as inactive or inconclusive.
SMILES,TDP1 cell CPT,Gal4-VP16 FLuc,IL-1B inflam inh,ELG1 DNA repair,DT40 TDP1 no CPT,RORgamma inh
CCC(=O)N1CCc2cc(CNC(=O)Nc3cc(C)ccc3C)ccc21,–,·,·,·,–,·
CCCc1nn2c(-c3ccccc3)nnc2o1,–,·,-67,·,?,·
CC(=O)OCCN1C(=O)c2ccc(-c3nc4ccccc4c(=O)o3)cc2C1=O,?,·,–,·,?,·
CCN1C[C@@H]2[C@@H]3C(=O)N(Cc4ccccc4)C(=O)[C@@H]3[C@](CC)(C1=O)N2C(=O)c1ccc(Cl)c(Cl)c1,16.4µM,·,–,·,25.9µM,·
CCCCOc1ccc(C(=O)NCC(=O)N2CCN(Cc3ccc4c(c3)OCO4)CC2)cc1,?,·,–,?,13µM,·
COCC(=O)N1CCC[C@@]2(CCN(c3ccncc3)C2)C1,–,–,·,·,–,–
CCOC(=O)C1CCN(Cc2cc(=O)oc3cc(C)c(Cl)cc23)CC1,?,–,–,–,23µM,–
COc1ccc(CCNC(=O)c2cc3c(s2)-c2ccccc2OC3)cc1OC,?,·,·,·,12µM,·
Cc1ccccc1C1c2[nH]c3ccccc3c2C[C@H]2C(=O)N(c3ccccc3C(=O)NCCCN3CCOCC3)C(=O)N12 (stereo partly specified),23µM,–,–,?,16µM,–
COc1ccc(CC(=O)O/N=C(\N)c2ccncc2)cc1OC,–,·,–,·,?,·
Fc1cccc(-c2nnn3c2nc(NCCc2ccccc2)c2ccccc23)c1,–,·,·,·,–,·
COc1ccc2c(Cl)c(C(=O)N/N=C/c3cccnc3)sc2c1,–,–,–,–,–,?
CSCCC(=O)N1CCN(CC(=O)N2CCCC2)CC1,–,–,–,?,–,2.82µM
CC(Cc1ccccc1)C(=O)NCCc1c[nH]c2ccccc12 (stereo unspecified),·,–,·,·,·,?
Cc1cccc(NC(=O)CSc2nnc(CNC(=O)c3ccco3)o2)c1,–,–,–,–,–,–
CC(=O)Oc1oc(-c2ccccc2)nc1C=Nc1ccccc1,–,?,–,–,?,?
COC(=O)NC(CC(C)=O)c1ccc(F)cc1 (stereo unspecified),·,–[10 µM],·,·,·,–[10 µM]
Cc1ccc(SCC(=O)c2c(C)nc3ccccn23)cc1,20.6µM,–,?,?,10.3µM,–
COCCCNC(=O)/C(C#N)=C/c1c(N2CCN(c3ccc(OC)cc3)CC2)nc2c(C)cccn2c1=O,23.1µM,–,–,?,14.6µM,–
CC(C)(C)OC(=O)NCCCC[C@H](NC(=O)c1nc[nH]c1C(=O)N1CCc2ccccc2C1)C(=O)OC(C)(C)C,26µM,–,?,8.2µM,21µM,?
COc1ccc(CNC(=O)C2CCN(C(=O)N3CCOc4ccc(C)cc43)CC2)cc1,–,–,–,?,–,–
COc1ccc(C2OC3=C(Nc4cc(C)c(C)cc4N3)C2=O)cc1 (stereo unspecified),–,?,–,?,–,–
CCOC(=O)N1CCN(C(=O)CN(c2ccc(C)cc2)S(=O)(=O)c2c(C)noc2C)CC1,–,–,–,–,–,–
CNC(=O)c1ccc(Nc2nnc(-c3ccc(C)c(S(=O)(=O)N4CCOCC4)c3)c3ccccc23)cc1,21µM,·,·,·,7.3µM,·
CC(C)C[C@H](NC(=O)[C@H](C)NC(=O)CNC(=O)[C@H](CCCCN)NC(=O)[C@H](CCCN=C(N)N)NC(=O)[C@H](C)NC(=O)[C@H](Cc1ccccc1)NC(=O)[C@@H](N)CCCN=C(N)N)C(=O)N[C@@H](CCCN=C(N)N)C(=O)N[C@@H](CCC(N)=O)C(=O)N[C@@H](CCCCN)C(=O)N[C@@H](CC(N)=O)C(=O)N[C@H](C(N)=O)C(C)C,·,–,·,·,·,–
SMILES,TDP1 cell CPT,Gal4-VP16 FLuc,IL-1B inflam inh,ELG1 DNA repair,DT40 TDP1 no CPT,RORgamma inh
COc1ccc(C)cc1NC(=O)c1c(C(=O)Nc2cccc(C)c2C)sc2nc(C)cc(=O)n12,–,·,·,·,–,·
COc1ccc(-c2nnc(Nc3nc4c(OC)cccc4s3)o2)cc1,5.2µM,13µM,–,–,18µM,11µM
O=C(Nc1ccc(Oc2cccnc2)cc1)c1cccc([N+](=O)[O-])c1,?,–,-56,–,?,?
O=C(NCc1cccc(C(F)(F)F)c1)c1ccc2sc([C@H]3C[C@H](O)[C@@H](CO)O3)nc2c1,?,·,–,·,16µM,·
C[C@H](CO)N1C[C@H](C)[C@@H](CN(C)S(=O)(=O)c2ccc(F)cc2)Oc2ccc(NS(=O)(=O)c3ccccc3)cc2C1=O,–,·,–,–,–,·
CC(C)(C)C(=O)NC1(C(F)(F)F)C(=O)Nc2c1c(=O)[nH]c(=O)n2Cc1ccco1 (stereo unspecified),–,–,–,–,–,–
Cc1cc(NC(=O)C(Cl)c2ccccc2)no1 (stereo unspecified),7.3µM,–,-83,–,?,–
